For 14 molecules, growth results are on record in PubChem BioAssay (NCI).

About 83,000 compounds went through this panel and 20% of them were active in at least one assay; those are over-represented in the sample as a whole.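 Cell lines were cultured in 96-well plates, exposed to a single compound concentration, and assessed for percent growth 48 hours later.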 Values without a mark were called inactive. Activity calls are given as the source filed them. How the source made its calls: active means growth percent below 10; inactive means the rest.

Test in all cases: NCI-60 one-dose screen, 48 h (100 = growth as untreated, 0 = no growth, -100 = all killed)
Holding throughout (conditions): 10 µM unless noted

Assay [1] has as its system RPMI-8226 leukemia.
Assay [2] relates to OVCAR-8 ovarian.
Assay [3] deals with OVCAR-5 ovarian.
Assay [4] has as its system SK-OV-3 ovarian.
Assay [5] concerns IGROV1 ovarian.
Assay [6] has as its system OVCAR-3 ovarian.
Assay [7] relates to HS 578T breast.
Assay [8] concerns NCI/ADR-RES ovarian.
Assay [9] has as its system T-47D breast.
The test system of assay [10] is OVCAR-4 ovarian.

Take `CCOC(=O)c1cc2c(n1Cc1cc(OC)c(OC)c(OC)c1)-c1oncc1CCC2`: the growth in assay [1] was 16.8%; in [2], 16.6%; in assay [3], 56.2%; in assay [4], 11.2%; in assay [5] it was 33.3%; in assay [6] it was -22% (active). The results for the growth in [7], in [8] and in [9] were 18.2%, 3.55% (active) and 74%, respectively.
In the case of `O=C(NCCCN1CCC(N2CCCCC2)CC1)C1=Cc2cc(Br)ccc2OC1`, the growth in assay [1] is 30.3%; in assay [2] it was 19%; in assay [3], 77%; in assay [4] it was 86.4%; in assay [5], 33.3%; in assay [6] it was 48.6%. Also, the growth was 55.8% in assay [7], 38.9% in assay [8] and 44.8% in [9].
For `CCOC(=O)c1c(Cl)c2c(n1Cc1ccccc1)-c1oncc1CCC2`, the growth is 50.6% in [1]; 84.3% in [2]; 95.3% in assay [3]; 95.2% in assay [4]; 75.1% in assay [5]; 39.5% in [6]. The growth in assay [7] is 69.7%; in assay [8], 43.5%; in [9], 80.7%.
For the molecule `COc1ccc(CCN2CCC(CN(C)Cc3cnn(-c4ccccc4)c3)CC2)cc1`, the growth in assay [1] is 15.6%; in [2] it was 15.3%; in [3], 57.4%; in assay [4], 39.2%; in assay [5], 28.9%; in assay [6], 37.4%. The growth in assay [7] is 67.1%; in [8] it was 12%; in assay [9] it was 36.4%.
In the case of `COc1ccc(OC)c(NC(=O)/C(C#N)=C/c2ccco2)c1`, the growth in assay [1] was 93.7%; in assay [2] it was 102%; in assay [3], 115%; in assay [4], 88.2%; in assay [5], 92.7%; in assay [6], 110%. Further, the results for the growth in assay [7], in [8] and in assay [9] were 108%, 103% and 57.5%, respectively.
On to `O=C(Nc1ccsc1C(=O)NC1CCCCC1)c1ccc(F)cc1`, for which the growth in assay [1] is 70%; in [2], 102%; in assay [3], 98.3%; in assay [4] it was 101%; in assay [5], 90.7%; in assay [6] it was 111%. For the same molecule, the growth is 105% in assay [7], 96.5% in assay [8] and 102% in [9].
With `CCn1c(SCC(=O)Nc2cc(C(F)(F)F)ccc2Cl)nc2ccccc2c1=O`, the growth is 14.2% in assay [1]; 60.9% in assay [2]; 78.3% in [3]; 76.5% in assay [4]; 34.2% in [5]; 52.4% in assay [6]. In addition, the growth is 43.8% in [7], 47.3% in assay [8] and 50.6% in assay [9].
`COc1ccc(/C=C/C(=O)c2c(C)nc3ccccc3c2/C=C/c2ccccc2)c(OC)c1`: the growth in [1] was 66.1%; in assay [2], 76.1%; in assay [3], 88.2%; in [4], 94.3%; in assay [5] it was 47.5%; in assay [7], 82.3%. In addition, the growth in [8] was 85.9%; in [9], 55%.
Regarding `Oc1c(C(Nc2ccccn2)c2cccc(Oc3ccccc3)c2)ccc2cccnc12` (configuration not stated), the growth in [1] was -50.6% (active); in assay [2], -85.2% (active); in [3] it was -84.1% (active); in [4] it was -90.1% (active); in assay [5], -91.7% (active); in [6], -96.6% (active). The figures for the growth in assay [7], in [8] and in assay [9] were -47.6% (active), -81.1% (active) and -71% (active), respectively.
`COc1ccccc1CNC(=O)C1c2ccccc2C(=O)N(CC(C)C)C1c1cccs1` (configuration not stated): the growth in assay [1] was 2.15% (active); in [2], 50.5%; in assay [3] it was 84.2%; in [4] it was 106%; in assay [5], 71.8%; in assay [6], 58%. Further, the figures for the growth in [7], in assay [8] and in assay [9] were 68.8%, 71.4% and 42.5%, respectively.
As to `NCCNc1nc2ccc(F)cc2c2c(=O)c3cc(F)ccc3sc12`, the growth in [1] is 7.67% (active); in assay [2], 29.9%; in assay [3] it was 81.2%; in assay [4], 77.6%; in assay [5], 22.9%; in assay [6] it was 38.1%. For the same molecule, the growth in assay [7] was 59.5%; in assay [8], 61.7%; in assay [9], 33.7%.
Turning to `CCCN1C(=O)N(CCC)C2C1NN=c1s/c(=C3\C(=O)N(C(C)C)c4ccccc43)c(=O)n12` (configuration not stated), the growth was 61.2% in assay [1]; 58.4% in [2]; 76% in assay [3]; 41.5% in assay [5]; 30.3% in assay [7]; 44.5% in assay [8]. Further, the growth in [9] was 28.1%.
For `N#C/C(=C1\SC(=O)CN1c1ccccc1)c1nc2ccccc2s1`, the growth in [1] was 83.7%; in [2], 94.9%; in assay [3], 103%; in assay [4], 99.1%; in [6], 87%; in assay [7], 94.3%. For the same molecule, the figures for the growth in [8] and in assay [9] were 89.2% and 73.6%, respectively.
For `CN(C)/C=C1\SC(=Nc2ccc(Cl)cc2)NC1=O`, the growth in assay [1] is 108%; in [2] it was 97.8%; in assay [10] it was 108%; in assay [4], 104%; in assay [5] it was 102%; in assay [6], 107%. In addition, the growth in assay [7] was 95.5%; in assay [8], 102%; in [9], 105%.
